# Source: PubChem BioAssay (EPA / NIEHS)
# Values joined by “and” are separate entries in the source; they are usually repeats but may differ in a detail not shown here. Identical values can stand only once. Some compounds were tested as several samples or in several runs, with calls that do not always agree. Active and inactive are the calls of the source. How the source made its calls: active means hit-call score of the fitted dose curve at least 0.9, where 1 is the maximum; inactive means score below 0.9.
# Read-out: TIMP metallopeptidase inhibitor 2 (TIMP2), TIMP2 (gene 7077)
# Test: BSK_KF3CT_TIMP2: BioMAP Diversity Plus: KF3CT Assay for TIMP metallopeptidase inhibitor 2 (TIMP2) Biomarker Activity (AID 2283071)
# Conditions: primary human keratinocytes with fibroblasts; actives raise or lower the signal
# Protocol: BSK_KF3CT is a cell-based, multiplexed-readout assay that uses keratinocytes and foreskin fibroblasts, a human skin primary cell co-culture, with measurements taken at 24 hours after chemical dosing in a 96-well plate.BSK_KF3CT_TIMP2 is an assay component measured in the BSK_KF3CT assay. It measures TIMP-2 antibody related to regulation of gene expression using ELISA technology.Data from the assay component BSK_KF3CT_TIMP2 was analyzed into 1 assay endpoint. This assay endpoint, BSK_KF3CT_TIMP2, was analyzed with bidirectional fitting relative to DMSO as the negative control and baseline of activity. Using a type of binding reporter, gain or loss-of-signal activity can be used to understand changes in the signaling as they relate to the gene TIMP2. Furthermore, this assay endpoint can be referred to as a primary readout, because this assay has produced multiple assay endpoints where this one serves a signaling function. To generalize the intended target to other relatable targets, this assay endpoint is annotated to the protease inhibitor intended target family, where the subfamily is metalloproteinase inhibitor.
# The levels of cell surface (or secreted, indicated by the prefix "s") biomarker endpoints were measured by ELISA. Overt cytotoxicity to cells in confluent adherent cultures (all systems other than the BT system) was assessed by measuring total protein levels using sulforhodamine B (SRB) staining in parallel cultures at the time of biomarker measurements, indicated as SRB endpoints. For proliferation assays for adherent cell types, individual cell types are cultured at sub-confluence and relative cell numbers quantified by SRB staining at time points optimized for each system (48 h: 3C and CASM3C systems; 72 h: BT and HDF3CGF systems; 96 h: SAg system). SRB was performed by staining cells with 0.1% SRB after fixation with 10% TCA and reading wells at 560 nm.Viability and proliferation of PBMC (T cells) was quantified by Alamar Blue reduction for the SAg and BT systems. For PBMC viability (referred to as PBMC Cytotoxicity within the assay endpoint names), cells were plated (75,000/well in a 96-well plate) and then chemical samples added for 1 h before addition of activators, SEB and TSST-1 (20 ng/mL final concentration each). Cells were incubated for 90 h. Then, Alamar Blue (20 uL/well) (Invitrogen, Cat DAL1100) was added for 6 h, and the plates were read with a fluorescence microplate reader at 546/580 nm (excitation/emission). For PBMC proliferation, cells were plated and activated as above but incubated for only 16 h prior to addition of Alamar Blue. Plates were read after 6 h.
SMILES,outcome,AC50
CCCN(CCOc1c(Cl)cc(Cl)cc1Cl)C(=O)n1ccnc1,inactive,–
O=S(=O)(O)C(F)(F)C(F)(F)C(F)(F)C(F)(F)C(F)(F)C(F)(F)C(F)(F)C(F)(F)F,inactive,33.9 µM (active) and 35.3 µM (active)
CCC(C)(C)C(=O)OC1=C(c2ccc(Cl)cc2Cl)C(=O)OC12CCCCC2,–,28 µM (active)
CCOC1Oc2ccc(OS(C)(=O)=O)cc2C1(C)C (stereo not given),inactive,–
CC(C)(C)C(O)C(Oc1ccc(Cl)cc1)n1cncn1 (stereo not given),inactive,–
CC[C@H](C)[C@H]1O[C@]2(C=C[C@@H]1C)C[C@@H]1C[C@@H](C/C=C(\C)[C@@H](O[C@H]3C[C@H](OC)[C@@H](O[C@H]4C[C@H](OC)[C@@H](O)[C@H](C)O4)[C@H](C)O3)[C@@H](C)/C=C/C=C3\CO[C@@H]4[C@H](O)C(C)=C[C@@H](C(=O)O1)[C@]34O)O2 (tested in a mixture with another compound),–,12.6 µM (active)
O=[N+]([O-])c1c(Cl)c(Cl)c(Cl)c(Cl)c1Cl,–,29.9 µM (active)
N#Cc1c(Cl)c(Cl)c(Cl)c(C#N)c1Cl,–,1.89 µM (active)
COC(=O)c1ccccc1CS(=O)(=O)NC(=O)Nc1nc(OC)cc(OC)n1,inactive,–
COC(=O)c1ccccc1S(=O)(=O)NC(=O)Nc1nc(C)nc(OC)n1,inactive,–
C#CCN1C(=O)COc2cc(F)c(N3C(=O)C4=C(CCCC4)C3=O)cc21,inactive,–
Cc1[nH]c(=O)n(C(C)(C)C)c(=O)c1Cl,inactive,–
COC(=O)c1ccccc1S(=O)(=O)NC(=O)N(C)c1nc(C)nc(OC)n1,inactive,–
O=C(Nc1ccccc1)Nc1cnns1,inactive,–
O=C(O)C(F)(F)C(F)(F)C(F)(F)C(F)(F)C(F)(F)C(F)(F)C(F)(F)F,inactive,–
CCC(C)Nc1c([N+](=O)[O-])cc(C(C)(C)C)cc1[N+](=O)[O-] (stereo not given),inactive,–
ClC1C(Cl)C(Cl)C(Cl)C(Cl)C1Cl (stereo not given),inactive,20 µM (active)
CCC(C)(NC(=O)c1cc(Cl)c(C)c(Cl)c1)C(=O)CCl (stereo not given),–,16.6 µM (active)
CNC(=O)Oc1cccc(N=CN(C)C)c1,inactive,–

SMILES,outcome,AC50
CNC(=O)/C=C(\C)OP(=O)(OC)OC,inactive,–
COP(=O)(OC)OC=C(Cl)Cl,inactive,–
O=C(NC(=O)c1c(F)cccc1F)Nc1ccc(OC(F)(F)C(F)OC(F)(F)F)c(Cl)c1 (stereo not given),inactive,–
Oc1cc(Cl)ccc1Oc1ccc(Cl)cc1Cl,–,30 µM (active) and 29.7 µM (active) and 20 µM (active)
COc1nn(CSP(=S)(OC)OC)c(=O)s1,inactive,–
CC(C)OC(=O)Nc1cccc(Cl)c1,inactive,–
CN1CSC(=S)N(C)C1,inactive,–
OCCOc1ccccc1,inactive,–
O=C(O)CCCOc1ccc(Cl)cc1Cl,inactive,–
CCOc1nc(NC)nc(NC(=O)NS(=O)(=O)c2ccccc2C(=O)OC)n1,inactive,–
CC(C)N(C(=O)COc1nnc(C(F)(F)F)s1)c1ccc(F)cc1,inactive,–
CC(C)(C)C(O)/C(=C\c1ccc(Cl)cc1Cl)n1cncn1 (stereo not given),–,33.2 µM (active)
N#CN,inactive,–
CCCN(CCC)c1c([N+](=O)[O-])cc(C(F)(F)F)cc1[N+](=O)[O-],inactive,–
CCOCN(C(=O)CCl)c1c(C)cccc1CC,inactive,–
O=S1OCC2C(CO1)C1(Cl)C(Cl)=C(Cl)C2(Cl)C1(Cl)Cl (stereo not given),–,26.9 µM (active)
CC1(c2ccc(Oc3ccccc3)cc2)OC(=O)N(Nc2ccccc2)C1=O (stereo not given),inactive,–
Cc1cc(C)nc(NC(=O)NS(=O)(=O)c2ccccc2C(=O)OC2COC2)n1,inactive,–
O=C1c2ccccc2C(=O)N1SC(Cl)(Cl)Cl,inactive,–
